# In PubChem BioAssay AID504527 (The Scripps Research Institute Molecular Screening Center, 2011):
# Active and inactive are the calls of the source.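 How the source made its calls: active means two or more serine hydrolases at least half inhibited, plus every target band half blocked in a general-probe test; inactive means under two enzymes half blocked, or any target band not.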
# Test: broad serine hydrolase inhibition in proteome, late-stage follow-up, selectivity assay for PAFAH2 inhibitor project, fluorescence, gel-based ABPP, powder samples (AID 504527)
# Conditions: BW5147 murine T-cell proteome, FP-Rh fluorescence, competitor FP-biotin, probe test compound; non-competed targets by FP-biotin, at 20 µM, stronger effect = lower value
Structure (SMILES),count of non-competed proteins,outcome
C#CCOCCOCCOCCN(Cc1ccccc1)C(=O)n1nc2cccnc2n1,3,inactive
C#CCOCCOCCOCCN(Cc1ccccc1)C(=O)n1nccn1,0,active
C#CCOCCOCCOCCN(Cc1ccccc1)C(=O)n1ncc(-c2ccccc2)n1,0,active
